Experimental findings from PubChem BioAssay (Tox21) are described below.

Calls of active or inactive are those of the source. Calls follow the shape of the dose curve; as a rule, active = well fitted curve in the direction sought with a large enough effect in the repeat runs; inconclusive = weak or mixed curves; inactive = flat fitted curve, though single readings scatter.

A short description of this experiment: qHTS assay to test for compound auto fluorescence at 590 nm (red) in HepG2 cells (AID 720674). To be noted: HepG2 autofluorescence, red 540/590 nm, 1 h; series mostly up to 91.3 µM. An excerpt: U.S. Tox21 Program National Center for Advancing Translational Sciences [NCATS] NIH Chemical Genomics Center [NCGC] U.S. Environmental Protection Agency [EPA] National Institutes of Environmental Health Sciences [NIEHS] National Toxicology Program [NTP] U.S. Food and Drug Administration [FDA] Tox21 Assay Overview: Compound auto fluorescence often interferes with screening of the compound library against various biological targets and signaling pathways. Some of these compounds may have fluorophoric properties. Such properties may interfere with the assay outputs resulting in false positives and/or negatives. To decrease such complications and ensure the compound activities are relevant in terms of biological response, the Tox21 10K compound library was screened for auto fluorescence. From the fluorophores used as reporter signals in our screening assays, the auto fluorescence equivalencies of compounds against three fluorophores have been evaluated: Triamterene, Fluorescein and Rose Bengal sodium for blue, green and red fluorescence, respectively. The fluorescence intensities were measured using Excitation/Emission wavelengths at 405/460nm, 485/535nm and 540/590nm for blue, green and red labels, respectively. This assay includes the red fluorescence data.
Tox21 Assay Protocol Summary: 2,000 HepG2 cells in 5 uL of culture medium (MEM containing 10% FBS) per well were dispensed into black wall/clear bottom 1536-well plates using a Multidrop Combi Dispenser (ThermoFisher Scientific, Waltham, MA). The assay plates were incubated overnight at 37 C to allow cell attachment to the well bottom, followed by the transfer of 23 nL compound or DMSO vehicle by a pintool work station (Kalypsys , San Diego, CA). After the assay plates were incubated for 1 hr at 37 C and 5% CO2, fluorescence intensities in the assay plates were measured by an Envision (PerkinElmer, Shelton, CT) plate reader using three labels for measuring blue, green and red fluorescence at […] 460, 535 and 590 nm respectively.
(qHTS replaces the single test concentration by a dilution series.)
Consider `COc1ccc([C@@H]2CC(=O)c3c(O)cc(O[C@@H]4O[C@H](CO[C@@H]5O[C@@H](C)[C@H](O)[C@@H](O)[C@H]5O)[C@@H](O)[C@H](O)[C@H]4O)cc3O2)cc1OC`, for which the outcome was inactive.

As for `CC(=O)OCCC(C)C`, the outcome was inactive.

With `CCCCCCCCC(=O)O`, the result was inactive.

In the case of `O=C1CCCCCCCCCCC1`, the call was inactive.

Regarding `OCC(O)CS` (stereo not given), the call was inactive.

Turning to `Cc1ccccc1C=O`, the result was inactive.

Regarding `Cc1ncc(CO)c(CO)c1O`, the call was inactive.

For the compound `O=[N+]([O-])c1cc(C(F)(F)F)ccc1Cl`, the compound was classed as inactive.

Regarding `OB(O)O`, the call was inactive.

As for `Brc1ccc(Oc2ccc(Br)cc2)cc1`, the outcome was inactive.

As to `CCCCC(CC)COC(=O)c1ccc(C(=O)OCC(CC)CCCC)cc1` (stereo not given), the compound was called inactive.

In the case of `CC(=O)OC[C@H]1O[C@@](COC(C)=O)(O[C@H]2O[C@H](COC(C)=O)[C@@H](OC(C)=O)[C@H](OC(C)=O)[C@H]2OC(C)=O)[C@@H](OC(C)=O)[C@@H]1OC(C)=O`, the result was inactive.

On to `CC(=O)Nc1ccc(CC(=O)O)cc1`, for which the compound was classed as inactive.

Consider `COc1cc(NC(=O)CC(C)=O)c(OC)cc1Cl`, for which the outcome was inactive.

Consider `O=c1c(O)c(-c2ccc(O)c(O)c2)oc2cc(O)cc(O)c12`, for which the outcome was inactive.

Take `COc1c(Cl)ccc(Cl)c1C(=O)O`: the compound was called inactive.

As for `Nc1cccc(N)n1`, the result was inactive.

Take `O=C(O)Cc1c[nH]c2ccccc12`: the outcome was inactive.

In the case of `COC(=O)OC`, the result was inactive.

In the case of `COc1ccc(N)c(OC)c1`, the call was inactive.

On to `CCn1cc(C(=O)O)c(=O)c2cc3c(cc21)OCO3`, for which the compound was called inactive.

For the compound `OCc1ccc(Cl)cc1Cl`, the compound was classed as inactive.

In the case of `C1CCCNCC1`, the outcome was inactive.

Consider `C=C(C)CC(C)(C)C`, for which the compound was called inactive.

For `CC(=O)C(C)C`, the call was inactive.

With `CC1=CC(=O)CC(C)(C)C1`, the call was inactive.

On to `CCc1cccc(O)c1`, for which the outcome was inactive.

As for `C[n+]1ccn(CCO)c1`, the call was inactive.

In the case of `CC(=O)OC/C=C(\C)CCC=C(C)C`, the compound was classed as inactive.

As to `CC(C)=CCC/C(C)=C/C=O`, the call was inactive.

As to `CCN(CC)CCNC(=O)c1ccc(N)cc1`, the compound was classed as inactive.

Consider `Cc1cc(C)cc(O)c1`, for which the compound was classed as inactive.

For `O=C1C(N(CO)C(=O)NCO)N(CO)C(=O)N1CO` (stereo not given), the compound was classed as inactive.

For the compound `C=CC(=O)NCOCCCC`, the compound was called inactive.

Turning to `CC(=O)c1nccs1`, the outcome was inactive.

With `Cc1ccc([N+](=O)[O-])cc1N`, the result was inactive.

On to `NC1CCCCC1N` (stereo not given), for which the compound was called inactive.

In the case of `CC(C=O)Cc1ccc(C(C)(C)C)cc1` (stereo not given), the call was inactive.

For `CCCCCCCCCCCC(=O)N(C)CC(=O)O`, the result was inactive.

On to `CO[Si](CCCNCCN)(OC)OC`, for which the call was inactive.
